{"source": "PubChem BioAssay AID624111", "about": "(Johns Hopkins Ion Channel Center, 2012)", "note": "Out of some 4,000 compounds screened, about 60 (2%) were called active.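 Rule for the calls: active = duplicate-averaged calcium fluorescence ratio at least three times the standard deviation of buffer wells, a nonspecific response in parental cells; inactive = the rest.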 Only a selection was taken, and actives are over-represented in it overall.", "data": [{"experiment": "nonspecific calcium signal in parental HEK293, confirmation, counter-screen for MrgX1 antagonist project, parental HEK293 cells, Fluo-4 calcium flux (AID 624111)", "settings": "parental HEK293, Fluo-4 calcium fluorescence, FDSS; at 10 µM", "values": [{"smiles": "CCOC(=O)c1c(NC(=O)CSc2cn(CC)c3ccccc23)sc2c1CCC2", "fluorescence ratio F(max-min)/F0": "inactive"}, {"smiles": "COC(=O)Cn1c(O)c(N=NC(=O)OC)c2ccccc21", "fluorescence ratio F(max-min)/F0": "inactive"}, {"smiles": "Cc1cccc(NC(=O)C(C)N2C(=O)C3C4CC(C(Br)C4Br)C3C2=O)c1", "note": "(stereo unspecified)", "fluorescence ratio F(max-min)/F0": "inactive"}, {"smiles": "COc1ccc(-c2cc(C(F)(F)F)nc(S(C)(=O)=O)n2)cc1OC", "fluorescence ratio F(max-min)/F0": "inactive"}, {"smiles": "C=CCSc1nc(Cc2ccc(Cl)cc2)nc2ccccc12", "fluorescence ratio F(max-min)/F0": "inactive"}, {"smiles": "O=C(Nc1cccc(Cl)c1)c1cncn1-c1ccc(F)cc1", "fluorescence ratio F(max-min)/F0": "inactive"}, {"smiles": "C=CCOc1cccc(C2C(C(=O)c3ccc(C)o3)=C(O)C(=O)N2c2nnc(C)s2)c1", "note": "(stereo unspecified)", "fluorescence ratio F(max-min)/F0": "inactive"}, {"smiles": "Cc1ccc(CS(=O)(=O)c2ncc(Cl)c(C(=O)Nc3nnc(C)s3)n2)cc1", "fluorescence ratio F(max-min)/F0": "inactive"}, {"smiles": "Cc1ccc(C(C(=O)NC2CCCCC2)N(C(=O)c2csnn2)C2CC2)o1", "note": "(stereo unspecified)", "fluorescence ratio F(max-min)/F0": "inactive"}, {"smiles": "O=C(Nc1ccc(Br)cc1F)C1CC(=O)N(C2CCCCC2)C1", "note": "(stereo unspecified)", "fluorescence ratio F(max-min)/F0": "inactive"}, {"smiles": "CCOC(=O)c1[nH]c2ccc(C)cc2c1N=C(C)N(C)C", "fluorescence ratio F(max-min)/F0": "inactive"}, {"smiles": "O=C(Nc1nnc(-c2ccccc2)o1)c1cc(-c2cccs2)nc2ccccc12", "fluorescence ratio F(max-min)/F0": "inactive"}, {"smiles": "CCOC(=O)CNC(=O)CSc1nc2cccnc2n1CC", "fluorescence ratio F(max-min)/F0": "inactive"}, {"smiles": "OCCn1c(-c2ccccc2)csc1=Nc1ccccc1", "fluorescence ratio F(max-min)/F0": "inactive"}, {"smiles": "Cc1c(C(=O)N2CCCc3ccccc32)sc2nc(-c3ccccc3)cn12", "fluorescence ratio F(max-min)/F0": "inactive"}, {"smiles": "O=C1C(Cc2ccc(O)cc2)NC(=S)N1Cc1ccccc1", "note": "(stereo unspecified)", "fluorescence ratio F(max-min)/F0": "inactive"}, {"smiles": "COc1ccc(Nc2nnc(C)c3ccccc23)cc1", "fluorescence ratio F(max-min)/F0": "inactive"}, {"smiles": "O=C(Cc1ccccn1)c1ccc(O)cc1O", "fluorescence ratio F(max-min)/F0": "inactive"}, {"smiles": "CCOc1ccc(NC(=O)CCNC(=O)c2ccc(Br)cc2)cc1", "fluorescence ratio F(max-min)/F0": "inactive"}, {"smiles": "O=C(c1ccc(OC2CCN(C(=O)c3cccnc3)CC2)cc1)N1CCCCCC1", "fluorescence ratio F(max-min)/F0": "inactive"}, {"smiles": "O=S(=O)(c1ccc2ccccc2c1)N1CCN(S(=O)(=O)N2CCOCC2)CC1", "fluorescence ratio F(max-min)/F0": "inactive"}, {"smiles": "COc1ccc(NC(=O)c2cc(-c3ccc(C)o3)nc3ccccc23)cc1", "fluorescence ratio F(max-min)/F0": "inactive"}, {"smiles": "Cc1ccc(S(=O)(=O)N(C)c2nc3ccccc3n3c(C(C)C)nnc23)cc1", "fluorescence ratio F(max-min)/F0": "inactive"}, {"smiles": "Nc1cc(OC(=O)c2ccccc2Br)nn1S(=O)(=O)c1ccccc1", "fluorescence ratio F(max-min)/F0": "inactive"}, {"smiles": "COC(=O)c1ccc(C2C3=C(Nc4nnnn42)c2ccccc2OC3)cc1", "note": "(stereo unspecified)", "fluorescence ratio F(max-min)/F0": "inactive"}, {"smiles": "CC(C)OCCCNc1ncnc2c1[nH]c1ccc(F)cc12", "fluorescence ratio F(max-min)/F0": "inactive"}, {"smiles": "COCCNC(=O)C1CCN(S(=O)(=O)c2ccc3c(c2)OCCO3)CC1", "fluorescence ratio F(max-min)/F0": "inactive"}, {"smiles": "CCCc1[nH]nc2c1C(c1ccc(Br)s1)C(C#N)=C(N)O2", "note": "(stereo unspecified)", "fluorescence ratio F(max-min)/F0": "inactive"}, {"smiles": "Cc1ccc2c(C)c(C(=O)N(C)CCC3CCCCO3)oc2c1C", "note": "(stereo unspecified)", "fluorescence ratio F(max-min)/F0": "inactive"}, {"smiles": "Cc1cccn2c(=O)c(/C=C3\\SC(=S)N(CC(C)C)C3=O)c(NCCCOC(C)C)nc12", "fluorescence ratio F(max-min)/F0": "0.164 (active)"}, {"smiles": "O=C(Nc1ccccc1N1CCCCC1)c1ccc2nccnc2c1", "fluorescence ratio F(max-min)/F0": "inactive"}]}]}
